# Measured values taken from paper PMC4552634, “A New Set of Chemical Starting Points with Plasmodium falciparum Transmission-Blocking Potential for Antimalarial Drug Discovery” (PLoS ONE, 2015).
# About 3,200 (25%) of roughly 13,000 compounds showed an effect of 50% or more. The list shows a part of the results.
# Tested on: P. falciparum stage V gametocytes
# Design: BacTiter-Glo ATP luminescence viability of purified stage V gametocytes in 384-well plates, per cent inhibition versus DMSO
# Conditions: 48 h, 5 µM; inhibitor
row,SMILES,% Inhibition [%]
1,Cc1cccc2[nH]c(-c3ccc(-c4cccc(NC(=O)NCc5cccc(F)c5)c4)cc3)nc12 [TCMDC-133295],32.47
2,FC(F)(F)c1ccc2[nH]c(-c3ccc(-c4ccc(CNCCc5ccncc5)cc4)cc3)nc2c1.O=C(O)C(F)(F)F [TCMDC-132852],-64.17
3,Cc1cccc2[nH]c(-c3ccc(-c4ccc(CNCc5ccccc5)cc4)cc3)nc12 [TCMDC-132701],-18.64
4,N#CC(c1ccc(F)cc1)c1ccc2c(C(F)(F)F)cc(C(F)(F)F)nc2n1 (stereo not drawn) [TCMDC-123761],-46.13
5,Cc1nc(N)nc(N)c1Oc1cccc(Cl)c1 [TCMDC-137376],-5.588
6,Cc1cnc(C[S+]([O-])c2nc3ccc(C(F)(F)F)cc3[nH]2)cc1OCc1ccccc1 (stereo not drawn) [TCMDC-131542],10.44
7,OCCN1CCN(Cc2ccc(-c3cccc(-c4nc5ccccc5[nH]4)c3)cc2)CC1 [TCMDC-132540],6.462
8,NC(N)=NC(=O)Nc1cc(F)c(Cl)c(Cl)c1 [TCMDC-137462],6.486
9,CCCCOc1cc(OC)c2ccccc2c1CCNCCCCNCCc1c(OCCCC)cc(OC)c2ccccc12 [TCMDC-137845],110.3
10,Cc1cc(=O)c(-c2ccc(Oc3ccc(Cl)cc3Cl)cc2)c(C)[nH]1 [TCMDC-137267],10.5
11,O=C(NC1CCN(CCC(NC(=O)c2ccccc2)c2ccc(Cl)c(Cl)c2)CC1)c1ccc(Cl)cc1 (stereo not drawn) [TCMDC-141712],-1.186
12,OC(CNc1ccnc(Nc2cccc(Cl)c2)n1)c1cccc(C(F)(F)F)c1 (stereo not drawn) [TCMDC-136586],-39.19
13,Cc1[nH]nc2cc(Nc3nccc(Nc4ccc(Oc5ccccc5)cc4)n3)ccc12 [TCMDC-138573],32.4
14,CC1(C)CCC(C)(C)c2c1ccc(C1CCN(CCCCNC(=O)c3ccc(-c4ccc(C#N)cc4)cc3)CC1)c2OCC(N)=O [TCMDC-135627],76.03
15,CCCCC(O)c1cc(O)c2c(c1)OC(C)(C)CC2C1=CCN(Cc2ccc3ccccc3c2)CC1 (stereo not drawn) [TCMDC-131420],-23.67
16,Fc1ccc(CNc2nc(-c3ccc(F)c(C(F)(F)F)c3)n(-c3cccc(C(F)(F)F)c3)n2)cc1 [TCMDC-133543],-1.205
17,COc1ccc2[nH]c(C(=O)Nc3cccc(-c4ccc(CN(C)C)cc4)c3)cc2c1 [TCMDC-134283],-4.108
18,COc1cccc(C(=O)NC(C=Cc2ccccc2)c2cc(Cl)c3cccnc3c2O)c1 (stereo not drawn) [TCMDC-125550],112.7
19,OCc1ccc2nc3c(cc2c1)-c1cccc2cccc-3c12 [TCMDC-137756],2.597
20,CCC(C)c1ccc(-n2c(Nc3ccccc3)nc3cc(S(N)(=O)=O)ccc32)cc1 (stereo not drawn) [TCMDC-135490],-10.42
21,CC(C)CNCc1cccc(-c2ccc(CNC3CCN(Cc4ccccc4)CC3)cc2)c1 [TCMDC-140487],103
22,COc1cccc(C(=O)NCCOc2ccccc2)c1Oc1ccccc1 [TCMDC-141238],4.712

row,SMILES,% Inhibition [%]
1,COc1ccccc1C(=O)Nc1cccc(N2CCC(NCc3ccc(-n4cccn4)cc3)CC2)c1 [TCMDC-124643],0.3581
2,COc1ccc2ncc(F)c([C@@H](O)CN3CCC(NCc4ccc5c(c4)NCCS5)CC3)c2n1 [TCMDC-135765],82.34
3,O=c1c2sc(-c3ccc(Cl)cc3)cc2ncn1Cc1ccc(OCCN2CCCC2)c2ccccc12 [TCMDC-135387],24.51
4,CCCCN1CC[C@@H](CCC(O)c2ccnc3ccc(OCCC(C)C)cc23)[C@@H](CC)C1 (stereo partly drawn) [TCMDC-131481],66.25
5,CCC(CC)(Cc1ccccc1)NC(=O)[C@H](Cc1ccc(OC)c(OC)c1)Nc1ccc(C#N)c2ccccc12 [TCMDC-136638],82.88
6,CC(C)COc1ccc(Cl)cc1Cc1ccc(-c2nc3c(cnc4ccccc43)[nH]2)o1 [TCMDC-136650],61.46
7,Cc1cnc2ccc(NS(=O)(=O)c3ccc4c(Cl)cccc4c3)cc2c1N1CCNCC1 [TCMDC-139558],37.46
8,COC(=O)c1ccc(CCCNCC(O)c2cccc(C(F)(F)F)c2)cc1 (stereo not drawn) [TCMDC-131462],1.956
9,Nc1nc(N)c2c(ccc3c2ccn3CC2CC2)n1 [TCMDC-123991],40.96
10,O=C(C=Cc1ccc(Cl)c(Cl)c1)NCCCCCN1CCC(CCNS(=O)(=O)c2ccc(F)cc2)CC1 [TCMDC-139585],78.1
11,Cc1ccc(NC(=O)N2CCN(CCCCCNC(=O)/C=C/c3ccc(Cl)c(Cl)c3)CC2)cc1C [TCMDC-135732],-3.92
12,CC(C)(C)C(=O)Oc1ccc(CC2NCCc3cc(OC(=O)C(C)(C)C)c(OC(=O)C(C)(C)C)cc32)cc1OC(=O)C(C)(C)C (stereo not drawn) [TCMDC-131452],-22.51
13,COc1ccc2nccc([C@@H](O)CN3CCC(NCc4cn5cc(F)ccc5n4)CC3)c2c1 [TCMDC-140778],43.65
14,COc1ccc(-c2nonc2NC(=O)c2ccc(OC(C)C)cc2)cc1OC [TCMDC-125130],61.65
15,COc1ccc(Cl)cc1NC(=O)Nc1ccnc2ccccc12 [TCMDC-139457],13.69
16,Cc1ccccc1C1CCN(C2CCC(NC(=O)c3cc4cc(C(C)C)ccc4[nH]3)CC2)CC1 (stereo not drawn) [TCMDC-133554],15.06
17,Cc1ccc(Nc2nc(-c3ccccn3)cs2)nc1 [TCMDC-125854],98.08
18,ON=C1CCc2cc(-c3cc(-c4ccc(OC5CCNCC5)cc4)oc3-c3ccncc3)ccc21 [TCMDC-141381],91.63
19,Cc1cc(N2CCCN(CC3CCCCC3)CC2)nc(Nc2ccc(Br)cc2)n1 [TCMDC-137133],-10.88
20,CC(O)C1CCCCN1C(=O)c1ccc(-c2ccc(-c3nc4cc(F)ccc4[nH]3)cc2)cc1 (stereo not drawn) [TCMDC-132338],65.53
21,CCCCCCn1c(Sc2ccc(C#N)c([N+](=O)[O-])c2)nnc1-c1cccs1 [TCMDC-135586],11.04
22,CN(C)C(C)(C)CN(Cc1ccc(-c2ccc(C(F)(F)F)cc2)cc1)C(=O)Cn1c(CCc2cccc(F)c2F)nc(=O)c2ccccc21 [TCMDC-141050],88.12

row,SMILES,% Inhibition [%]
1,CCOc1ccc2nc(NC(=O)c3csnn3)sc2c1 [TCMDC-125075],43.02
2,CCCCc1ccccc1NS(=O)(=O)c1ccc(OC)c(N2CCNCC2)c1 [TCMDC-139238],19.7
3,Cc1ccc2[nH]c3ccccc3c(=O)c2c1 [TCMDC-123947],19.38
4,O=C(NCc1ccc(Cl)c(Cl)c1)c1ccc(C2CCN(Cc3ccc4nc[nH]c4c3)CC2)cc1 [TCMDC-133069],-61.63
5,Clc1ccc(-c2cnc3ccc(NCc4ccncc4)nn23)cc1 [TCMDC-136682],21.16
6,COc1ccc(NC(=O)Nc2ccc(-c3ccc(-c4nc5cccc(C)c5[nH]4)s3)cc2)cc1 [TCMDC-133243],-2.294
7,O=C(Nc1ccc(OC2CCN(Cc3ccccc3)CC2)c(Cl)c1)c1ccc(F)cc1 [TCMDC-133967],19.46
8,CCCCCCNC(=O)C1Cc2c([nH]c3ccc(Br)cc23)C2(CCN(Cc3ccccc3)CC2)N1 (stereo not drawn) [TCMDC-141181],96.4
9,Cc1ccc(CNC(=O)[C@H](CC(C)C)Nc2cc(C)nc(NCc3ccccc3C)n2)cc1 [TCMDC-134910],-39.78
10,O=C(Nc1ccccc1-c1ccccc1)C1CCCN1C(=O)Nc1ccc(Cl)cc1 (stereo not drawn) [TCMDC-123648],32.25
11,O=C(O)CCSc1ncnc2nc[nH]c12 [TCMDC-125870],-3.326
12,Cc1cc(F)ccc1N(c1nc(-c2cc(Cl)ccc2Cl)cs1)C1CCNC1 (stereo not drawn) [TCMDC-136653],19.89
13,COc1cc2c(Nc3ccc(Br)cc3F)ncnc2cc1OCC1CCN(C)CC1 [TCMDC-123476],19.55
14,CC(CN1CCN(C)CC1)C(=O)Nc1ccc(-c2cccc(-c3nc4ccccc4[nH]3)c2)cc1 (stereo not drawn) [TCMDC-137139],81.76
15,CCc1c(CCNCCCCCCNCCc2ccc([N+](=O)[O-])cc2)ccc(OC)c1OC [TCMDC-132066],101.3
16,COc1ccc(-c2csc(NC(=O)CCC(=O)O)n2)cc1OC [TCMDC-124274],-7.165
17,CCN(CC)CCN(Cc1ccc(-c2ccc(C(F)(F)F)cc2)cc1)C(=O)c1ccc(-c2ccc(C#N)cc2)cc1 [TCMDC-141556],55.86
18,CCNc1cc(C(=O)N[C@@H](Cc2ccccc2)[C@H](O)CNC(CC)c2cccc(Cl)c2)cc(N2CCCCS2(=O)=O)c1 (stereo partly drawn) [TCMDC-135221],3.057
19,CNC(=O)c1ccccc1Nc1nc(Nc2cccc(CS(C)(=O)=O)c2)ncc1C [TCMDC-133809],64.95
20,CCN(CC)CCN(Cc1ccc(-c2ccc(C(F)(F)F)cc2)cc1)C(=O)Cn1c(CCc2cccc(F)c2F)nc(=O)c2ccc(C)cc21 [TCMDC-141086],74.83
21,CCN1CCC(N(CCCCCCc2ccc(C(F)(F)F)cc2)C(=O)Cn2c(CCc3cccc(F)c3F)cc(=O)c3ccccc32)CC1 [TCMDC-141339],43.24
22,Cc1nc2nc(N)nc(N)c2c(C)c1Cc1ccccc1Br [TCMDC-137242],-1.627
